PubChem BioAssay AID1159580 (chemical genetic matrix, 2015)
Several values for one entry are separate records, joined by “and”; a condition that tells them apart may be missing. Equal entries are not always repeated. Hit rate of the full screen: of about 5,500 compounds, about 2,000 (36%) were called active. About 18% were inconclusive and are not listed. Cut-off read from the data, not from the text of the source: active = normalized growth mostly below about 0.91 (no sharp cut-off); inconclusive = no clear call, values can overlap the other calls; inactive = mostly above about 0.92. The list shows a part of the results.

Test: chemical genetic growth profiling, strain panel (AID 1159580);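 note: tested at 20 µM; growth read once vehicle control cultures reached saturation at 30 °C; 1 = growth at the plate median or of vehicle wells; lower values mean less growth of the strain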
Conditions: S. cerevisiae deletion strains, growth OD

Measured: normalized growth

Cc1cccc(C)c1NC(=O)C1CCCCN1C (configuration not stated)
inactive: locus YAL013W, strain DEP1, active compounds read low 1.02 | locus YAL021C, strain ccr4, active compounds read low 1.02 | locus YAL026C, strain drs2, active compounds read low 0.993 | locus YAL030W, strain snc1, active compounds read low 0.985 | locus YBL061C, strain skt5, active compounds read low 0.979 | locus YBR009C, strain hhf1, active compounds read low 0.989 | locus YBR021W, strain FUR4, active compounds read low 1 | locus YBR023C, strain chs3, active compounds read low 0.991 | locus YBR171W, strain sec66, active compounds read low 0.977 | locus YBR229C, strain ROT2, active compounds read low 1.01 | locus YBR231C, strain swc5, active compounds read low 0.993 | locus YBR279W, strain paf1, active compounds read low 0.991 | locus YCL011C, strain gbp2, active compounds read low 0.988 | locus YCL016C, strain dcc1, active compounds read low 0.995 | locus YCL029C, strain bik1, active compounds read low 1.02 | locus YCL061C, strain MRC1, active compounds read low 0.975 | locus YCL069W, strain vba3, active compounds read low 0.983 | locus YCR088W, strain abp1, active compounds read low 0.992 | locus YDL005C, strain med2, active compounds read low 0.982 | locus YDL035C, strain GPR1, active compounds read low 1.01 | locus YDL040C, strain nat1, active compounds read low 0.986 | locus YDL074C, strain BRE1, active compounds read low 1 | locus YDL101C, strain DUN1, active compounds read low 1.01 | locus YDL134C, strain PPH21, active compounds read low 0.99 | locus YDL185W, strain tfp1, active compounds read low 1.01 | locus YDL192W, strain arf1, active compounds read low 1.01 | locus YDR001C, strain nth1, active compounds read low 0.985 | locus YDR069C, strain doa4, active compounds read low 1 | locus YDR101C, strain arx1, active compounds read low 1 | locus YDR137W, strain rgp1, active compounds read low 0.984 | locus YDR150W, strain NUM1, active compounds read low 1 | locus YDR159W, strain sac3, active compounds read low 0.983 | locus YDR162C, strain NBP2, active compounds read low 0.994 | locus YDR195W, strain ref2 0.986 | locus YDR297W, strain sur2, active compounds read low 0.992 | locus YDR318W, strain mcm21, active compounds read low 1.01 | locus YDR334W, strain swr1, active compounds read low 0.982 | locus YDR335W, strain msn5, active compounds read low 0.989 | locus YDR388W, active compounds read low 1.01 | locus YDR392W, strain spt3, active compounds read low 0.996 | locus YDR502C, strain sam2, active compounds read low 1.01 | locus YEL003W, strain gim4, active compounds read low 0.986 | locus YEL037C, strain rad23, active compounds read low 0.996 | locus YEL061C, strain CIN8 (second series), active compounds read low 0.992 | locus YEL061C, strain CIN8, active compounds read low 1 | locus YER015W, strain faa2, active compounds read low 0.988 | locus YER016W, strain bim1, active compounds read low 0.983 | locus YER110C, active compounds read low 1.02 | locus YER111C, strain swi4, active compounds read low 0.994 | locus YER155C, strain BEM2 (second series), active compounds read low 0.982 | locus YER155C, strain BEM2, active compounds read low 0.99 | locus YER167W, strain BCK2, active compounds read low 1 | locus YFR010W, strain ubp6, active compounds read low 0.984 | locus YGL078C, strain dbp3, active compounds read low 1.01 | locus YGL086W, strain mad1, active compounds read low 1 | locus YGL167C, strain pmr1, active compounds read low 0.995 | locus YGL173C, strain kem1, active compounds read low 0.988 | locus YGL227W, strain vid30, active compounds read low 0.98 | locus YGL240W, strain doc1, active compounds read low 0.981 | locus YGL248W, strain PDE1, active compounds read low 1 | locus YGL253W, strain hxk2, active compounds read low 0.982 | locus YGR078C, strain PAC10, active compounds read low 0.996 | locus YGR135W, strain pre9, active compounds read low 1 | locus YGR229C, strain SMI1, active compounds read low 1 | locus YGR252W, strain gcn5, active compounds read low 0.963 | locus YHR013C, strain ard1, active compounds read low 0.96 | locus YHR027C, strain rpn1, active compounds read low 0.986 | locus YHR030C, strain SLT2, active compounds read low 1 and 1.01 | locus YHR079C, strain IRE1 (second series), active compounds read low 1.01 | locus YHR079C, strain IRE1, active compounds read low 1.03 | locus YHR094C, strain hxt1, active compounds read low 1.01 | locus YHR129C, strain ARP1, active compounds read low 1.01 | locus YHR142W, strain chs7, active compounds read low 0.987 | locus YHR200W, strain rpn10, active compounds read low 1 | locus YIL066C, strain RNR3, active compounds read low 0.999 | locus YIL073C, strain SPO22, active compounds read low 1.01 | locus YIL125W, strain kgd1, active compounds read low 1.01 | locus YIR030C, strain dcg1, active compounds read low 1.01 | locus YJL092W, strain hpr5, active compounds read low 0.986 | locus YJL095W, strain BCK1 (second series), active compounds read low 0.989 | locus YJL095W, strain BCK1, active compounds read low 1.02 and 0.998 | locus YJL115W, strain asf1, active compounds read low 0.996 | locus YJL129C, strain trk1, active compounds read low 1.01 | locus YJL134W, strain LCB3, active compounds read low 1.01 | locus YJL154C, strain vps35, active compounds read low 0.994 | locus YJL164C, strain tpk1, active compounds read low 0.987 | locus YJL166W, strain qcr8, active compounds read low 0.993 | locus YJL168C, strain set2, active compounds read low 1.01 | locus YJL187C, strain SWE1 (second series), active compounds read low 1.01 | locus YJL187C, strain SWE1, active compounds read low 0.985 | locus YJR043C, strain POL32, active compounds read low 1.02 | locus YJR066W, strain TOR1, active compounds read low 0.986
